Compounds without any hit were thinned out: in the full panel of roughly 83,000, 20% have a hit.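 Testing used 96-well plates and a 48-hour single-concentration exposure. Example: -40 means 40% of the starting cells died.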 Calls of active or inactive are those of the source. How the source made its calls: active means growth percent below 10; inactive means the rest.
Legend:
Assay in all cases: NCI-60 one-dose screen, 48 h (100 = growth as untreated, 0 = no growth, -100 = all killed)
Details in all cases: 10 µM
[1] = system: DU-145 prostate
[2] = system: K-562 leukemia
[3] = system: MALME-3M melanoma
[4] = system: MDA-MB-231 breast
[5] = system: RXF 393 renal
[6] = system: SF-268 CNS
[7] = system: SF-295 CNS
[8] = system: SF-539 CNS
[9] = system: UACC-257 melanoma
[10] = system: M14 melanoma
[11] = system: HCT-15 colon
[12] = system: HT29 colon
[13] = system: SNB-75 CNS
[14] = system: SNB-19 CNS
[15] = system: U251 CNS
[16] = system: PC-3 prostate
[17] = system: SK-MEL-5 melanoma
[18] = system: UACC-62 melanoma
[19] = system: LOX IMVI melanoma
[20] = system: SK-MEL-28 melanoma

Measured: growth

S=C(SSC(=S)N(c1ccccc1)c1ccccc1)N(c1ccccc1)c1ccccc1
inactive: [1] 109% | [2] 104% | [3] 99% | [4] 114% | [5] 111% | [6] 97.8% | [7] 102% | [8] 109% | [9] 81.7% | [10] 101% | [11] 103% | [12] 96.6% | [13] 100% | [14] 99.4% | [15] 87.9% | [16] 81.9% | [17] 102% | [18] 103% | [19] 95.2%

COc1cc(-c2nc3ccccc3o2)cc(CN2CCCCC2)c1O
inactive: [1] 12.9% | [2] 32.7% | [3] 28.9% | [4] 70.9% | [5] 94.8% | [6] 68.2% | [7] 32.5% | [8] 83.5% | [9] 75.2% | [10] 34.9% | [11] 41.4% | [12] 87.2% | [13] 57.6% | [14] 83.3% | [15] 47.5% | [16] 41.8%
active: [17] -83.3% | [18] -15.3% | [19] -18.6%

COc1ccc2c(c1)C(=O)/C(=C/c1ncc([N+](=O)[O-])n1C)O2
active: [1] -13.6% | [2] 1.52% | [3] -56.2% | [4] -18.1% | [5] -54.4% | [6] -39.7% | [7] -18.4% | [8] -29.4% | [9] -43.9% | [10] -37.7% | [11] 6.82% | [12] -20.5% | [14] -16.6% | [15] -25.4% | [17] -89% | [18] -68.4% | [19] -68.1% | [20] -22.4%
inactive: [13] 69.5% | [16] 101%

NC(=O)c1cccc(-n2ccc3cc(NC(=O)Nc4ccc(Cl)c(C(F)(F)F)c4)ccc32)n1
inactive: [1] 95% | [2] 59.3% | [3] 87.8% | [4] 75.8% | [6] 76.6% | [7] 58.2% | [8] 44.2% | [9] 93.3% | [10] 78.8% | [11] 56.6% | [12] 61.9% | [13] 47.5% | [14] 71% | [15] 56.5% | [16] 53.4% | [17] 78.3% | [18] 70.9% | [19] 76.9%
active: [5] 2.44%

CCCCN(CCCC)C(=O)[C@H](CC)[C@@H]1CC[C@@H](C)[C@@H]([C@H](C)[C@@H](O)[C@@H](C)C(=O)[C@H](CC)C2O[C@]3(C=C[C@@H](O)[C@]4(CC[C@@](C)([C@H]5CC[C@](O)(CC)[C@H](C)O5)O4)O3)[C@H](C)C[C@@H]2C)O1 (stereo partly specified)
inactive: [1] 35.4% | [2] 14.1% | [6] 19.6% | [8] 16.9% | [10] 14.2% | [14] 15.3% | [15] 13.9% | [18] 12.2% | [20] 39.8%
active: [3] -15.8% | [4] -25.3% | [5] -3.81% | [7] -10.4% | [9] 0.418% | [11] -5.99% | [12] 7.79% | [13] -12.4% | [16] 4.26% | [17] -92% | [19] 2.12%

CCN(CC)CCCOc1cccc2c1C(=O)c1cccc(OCCCN(CC)CC)c1C2=O
inactive: [1] 38.4% | [2] 16.1% | [3] 39.9% | [4] 35.5% | [5] 31.2% | [6] 44.3% | [7] 45.2% | [8] 40.2% | [9] 47.9% | [10] 48.1% | [11] 34.5% | [12] 11% | [13] 52.6% | [14] 34.1% | [15] 31.2% | [16] 33.2% | [17] 46.6% | [18] 53% | [19] 16.9%

CCOC(=O)c1cc(C(=O)c2cc(OC)c(OC)c(OC)c2)n2ncc3ccccc3c12
inactive: [1] 83.6% | [2] 23% | [3] 70.5% | [4] 98.7% | [5] 88.3% | [6] 84% | [7] 72.5% | [8] 86.7% | [9] 57.1% | [10] 50.2% | [11] 58.5% | [12] 29.6% | [13] 79.5% | [14] 88.2% | [15] 81% | [16] 54.6% | [17] 34.5% | [18] 70.2% | [19] 66.3% | [20] 90.9%

O=C(CCCSc1nc(-c2ccc(Cl)cc2)cc(-c2ccc(Cl)cc2)n1)NO
inactive: [1] 15.1% | [4] 14.6% | [6] 11.6% | [9] 13.2% | [11] 17.6% | [12] 23.2% | [13] 13.7% | [14] 17.7% | [15] 17.2% | [16] 21% | [20] 25%
active: [2] 5.07% | [3] 2.37% | [5] -15.3% | [7] -4.84% | [8] -23% | [10] -15.5% | [17] -31.7% | [18] -10.7% | [19] -2.15%

Cc1c(Cl)cccc1NC(=O)CCCl
inactive: [1] 106% | [2] 88.2% | [3] 108% | [4] 121% | [5] 112% | [6] 97.8% | [7] 106% | [8] 102% | [9] 89.2% | [10] 97% | [11] 110% | [12] 95.4% | [13] 98.1% | [14] 96.7% | [15] 91% | [16] 94.3% | [17] 104% | [18] 93.2% | [19] 101% | [20] 108%

CN(C)CCCOc1cccc(NC2=C(Cl)C(=O)C(Nc3cccc(OCCCN(C)C)c3)=C(Cl)C2=O)c1
inactive: [7] 64.3% | [13] 53.8%
active: [1] -97.7% | [2] -29.7% | [3] -74.8% | [4] -73.6% | [5] -88.8% | [6] -62.6% | [8] -77.7% | [9] -90.1% | [10] -75.6% | [11] -19.5% | [12] -67.4% | [14] -42.3% | [15] -78% | [16] 0.365% | [17] -96.5% | [18] -72.9% | [19] -82.6% | [20] -72.7%

COc1cccc(-c2nc3sccn3c2-c2cccc(S(C)(=O)=O)c2)c1
inactive: [1] 110% | [2] 95.5% | [3] 129% | [4] 93.4% | [5] 84.1% | [6] 100% | [7] 94.4% | [8] 94.3% | [9] 115% | [10] 119% | [11] 95.3% | [12] 118% | [13] 95.1% | [14] 99.2% | [15] 106% | [16] 94.7% | [17] 94.8% | [18] 99.4% | [19] 88.6% | [20] 112%

COc1ccc(/C=C2\CCCC3=C2NC(N)=NC3c2ccc(OC)c(OC)c2)cc1OC (stereo unspecified)
inactive: [1] 76.7% | [2] 56% | [3] 52.5% | [4] 74% | [5] 20.9% | [6] 63.8% | [7] 70.7% | [8] 85.2% | [9] 46.2% | [10] 57.3% | [11] 35.9% | [12] 24.2% | [13] 63.9% | [14] 88.7% | [15] 37.8% | [16] 61.5% | [17] 39.7% | [18] 52.8% | [19] 12.9% | [20] 65.3%

CCCCC/C=C/C/C=C/CCCCCCCC1=NC(C)(C)CN1C(C)C
active: [2] -30.9% | [11] -3.26% | [12] -21% | [15] 0.562%
inactive: [1] 63.1% | [3] 56.3% | [4] 36.6% | [5] 25.1% | [6] 55.6% | [7] 31.2% | [8] 65.7% | [9] 25.7% | [10] 28.5% | [13] 42.7% | [14] 47.3% | [16] 28.9% | [17] 30.1% | [18] 15.1% | [19] 12.9% | [20] 72%

COc1ccc(-c2cc(-c3ccc(Cl)cc3)nc(SCCCC(=O)NO)n2)cc1
inactive: [11] 14.5% | [12] 13.3% | [14] 13.5% | [20] 31.9%
active: [1] 9.82% | [2] 7.35% | [3] -11.8% | [4] 1.61% | [5] -21% | [6] 2.08% | [7] -19.1% | [8] 4.55% | [9] 3.4% | [10] -31.1% | [13] -6% | [15] 5.21% | [16] 0.504% | [17] -52.5% | [18] -57.2% | [19] -24.9%

C/C(=N\O)c1ccc(NC(=O)CSc2nnc(-c3ccccc3)n2-c2ccccc2)cc1
inactive: [1] 90.6% | [2] 95.8% | [3] 82.9% | [4] 67.9% | [5] 99.9% | [6] 99.8% | [7] 92.2% | [8] 52.6% | [9] 94.5% | [10] 91.8% | [11] 97.5% | [12] 84% | [13] 45.8% | [14] 97.2% | [15] 59.2% | [16] 73.7% | [17] 48.6% | [18] 81.9% | [19] 63.6% | [20] 97.7%

CC(C)(C)OC(=O)N1CCc2c(sc3ncnc(N/N=C/c4cccc5ccccc45)c23)C1
active: [2] 7.07% | [5] 2.63% | [7] 1.31% | [8] -11.3% | [11] 6.88% | [13] -3.28% | [17] -57.2% | [18] 0.0448%
inactive: [1] 49.7% | [3] 49.9% | [4] 45.6% | [6] 46.7% | [9] 40.6% | [10] 20.3% | [12] 26.2% | [14] 26.3% | [15] 33.7% | [16] 25.9% | [19] 13.1% | [20] 32.9%
